# The panel holds about 83,000 compounds, 20% with a hit somewhere; the sample as a whole holds those more often.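 Growth was measured after 48 h exposure to one concentration of compound in 96-well plates. Values under 10 count as active.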 The source made the active and inactive calls.
# System: NCI-H226 lung
# Assay: NCI-60 one-dose screen, 48 h (100 = growth as untreated, 0 = no growth, -100 = all killed)
# Conditions: 10 µM unless noted
row,Structure (SMILES),growth
1,S=C(Nc1ccc(OCc2nc3ccccc3[nH]2)cc1)NC1CCCCC1,105% (inactive)
2,Cc1ccc(NC(=O)[C@]23CCC(C)(C)CC2C2=CCC4[C@@]5(C)C[C@@H](O)[C@H](O)[C@@](C)(CO)C5CC[C@@]4(C)[C@]2(C)CC3)cc1 (stereo not given in full),9.45% (active)
3,O=S(=O)(Nc1cccc(-n2cnc3cc(-c4ccc(O)cc4)ccc32)c1)C1CC1,19.3% (inactive)
4,Cn1cc(-c2nnc(N)nc2-c2c[nH]c3ccccc23)c2cccnc21,71.1% (inactive)
5,CN(C)c1ccnc(CNCCSC2(c3ccc(C(F)(F)F)cc3)c3ccccc3CCc3ccccc32)c1,-31.6% (active)
6,CC1=C(C(=O)OC(C)C)C(c2cccc(O)c2)NC(=S)N1 (stereo not given),101% (inactive)
7,N/N=C(\N)c1c(N)nc(=S)[nH]c1-c1ccc(Cl)cc1Cl,106% (inactive)
8,COc1ccc2[nH]cc(-c3nnc(N)nc3-c3c[nH]c4ncc(Br)cc34)c2c1,73.1% (inactive)
9,COc1cc(C2CC(c3cc(OC)c(OC)c(OC)c3)=NN2c2ccccc2)ccc1OCc1ccc(C)cc1 (stereo not given),80.2% (inactive)
10,O=C(N/N=C/c1ccc(-c2ccc(O)cc2)o1)c1[nH]c2ccc(Br)cc2c1-c1ccccc1,10.6% (inactive)
